Each structure is given as a SMILES string. Out of some 360,000 compounds screened, about 17,000 (4.7%) were called active. Inconclusive results (about 5%) are left out. Shown is part of a subset that was picked to be rich in actives. A number with no mark means an inactive call. Rule as the data show it: active = activity change below about -50%; inconclusive = mostly about -30% to -49%; inactive = weaker than that.
% is scaled to controls: 0 for no effect and ±100 for the full control effect.

The experiment can be described thus: qHTS for Inhibitors of Inflammasome Signaling: IL-1-beta AlphaLISA Primary Screen. The settings on record: THP-1 LPS/ATP IL-1B secretion, 16 h; at 57.5 µM, active compounds read low. From the text:
Inflammasomes are a set of intracellular multi-protein complexes that enable autocatalytic activation of inflammatory caspases and drive the innate immune response to counter harmful agents. […] A qHTS assay, based on AlphaLISA technology, was developed to screen the Molecular Libraries Small Molecule Repository (MLSMR) to look for novel inflammasome inhibitors. The assay detects IL-1B using AlphaLISA anti-IL-1B acceptor and donor beads. A decreased emission signal, indicating reduced IL-1B secretion, is the desired outcome for this assay. NIH Chemical Genomics Center [NCGC] NIH Molecular Libraries Probe Centers Network [MLPCN] MLPCN Grant: MH095513 Assay Provider: Shyam Biswal Ph.D., Johns Hopkins University Immunity. 2012 Jul 27;37(1):85-95. PMID: 22819042 [2] Curr Pharm Des. 2012;18(16):2320-8. PMID: 22390695
Three microliters containing 3000 THP-1 cells were dispensed into the wells of solid, white, tissue culture treated Greiner 1,536-well plates. Library compounds and positive control, Glyburide, were pin-transferred (23 nL) by a Kalypsys pin-tool equipped with a 1,536-pin array, resulting in final compound concentration ranges of 2.5 nM to 57.5 uM. After 1 hr of cell culture incubation (37 °C, 5% CO2), 1 microL of 1 microg/mL lipopolysaccharide (250 ng/mL, final) and 5 mM ATP (1.25 mM, final) were added to stimulate the cells. After 16 hr of cell culture incubation with the compounds, 1.5 uL of anti-IL-1B acceptor beads (6 ug/mL, final) and biotinylated antibody (0.6 nM, final) were added to the plate, followed by a 1 hr incubation at ambient temperature. To detect the secreted IL-1B, 1.5 uL of AlphaLISA SA-Donor beads (24 ug/mL, final) were added, followed by 30 min of incubation in the dark at ambient temperature. The AlphaLISA signal was read by a PerkinElmer EnVision plate reader with an ultrasensitive luminescence detector and 1536 Plate HTS AlphaScreen aperture (excitation of 680nm and emission of 615nm).
(Quantitative high-throughput screening tests each substance at several concentrations.)
In the case of `CCOc1cc(-c2cc(-c3ccc(OC)cc3)nc(N)c2C#N)ccc1O`, the activity change is -3.59%. To `COc1cc2c(cc1OC)C(/C=C/c1ccco1)=NCC2` belongs -75.5% (active); to `Cc1ccc(NC(=O)O/N=C/c2cccc([N+](=O)[O-])c2)cc1`, -1.61%; to `CCc1nc2c(OCc3ccc(C(F)(F)F)cc3)cccn2c1N(C)C(=O)CC(C)C`, -8.97%. Take `CO[C@@H]1CN(C)C(=O)c2cc(NC(=O)C3CC3)ccc2OC[C@H](C)N(C(=O)CN2CCOCC2)C[C@@H]1C`: the activity change was 11%. With `CN(C)S(=O)(=O)Oc1ccccc1C(=O)Nc1ccccc1Cl`, the activity change was 3.38%. As to `COc1ccccc1C(=O)Nn1c(-c2cccs2)nc2ccccc2c1=O`, the activity change was -3.33%. Consider `COC(=O)c1ccc(Oc2nc(NC(C)C)nc(SC)n2)cc1`, for which the activity change was 19.1%. As for `CCOc1ccc(C2c3[nH]c4ccccc4c3CCN2Cc2cn(CC)nc2C)cc1` (configuration not stated), the activity change was 18.2%. Consider `CCc1cccc(C)c1N(C(=O)Cn1c(CO)nc2ccccc21)C(C)COC` (configuration not stated), for which the activity change was -5.47%.

As for `COc1ccc(Br)cc1CN(C)C(=O)C1CC(=O)N(C2CCCC2)C1` (configuration not stated), the activity change is -16.8%. On to `COc1cccc(-c2nc3nc(C)cc(C)n3c2NC2CCCCC2)c1`, for which the activity change was 8.2%. Turning to `COc1ccc(/C=C2\CCc3ccccc3C2=O)c(OC)c1OC`, the activity change is -71% (active). As for `COc1ccc(C(=O)N(C)Cc2ccc(OC)c(OC)c2OC)cc1S(=O)(=O)N1CCOCC1`, the activity change was -8.15%.

Take `Cc1cccc2cc(CN(Cc3ccc4c(c3)OCO4)Cc3nnnn3C3CCCC3)c(=O)[nH]c12`: the activity change is -54.8% (active).

Take `O=C1NC(O)CCN1C1CC(O)C(CO)O1` (configuration not stated): the activity change is 0%. Regarding `CC(OC(=O)CNC(=O)c1ccco1)C(=O)Nc1ccc(Cl)cn1` (configuration not stated), the activity change was 12.3%. As for `Cc1cc(C)nc(S/C=C/C(=O)c2ccccc2)n1`, the activity change was -104% (active). For the compound `COc1ccc(Cc2nnc(NC(=O)c3ccc(OC)cc3OC)s2)cc1`, the activity change is -81.7% (active).

For `Cc1ccc(CN2CC(C(=O)N3CCN(S(=O)(=O)c4ccccc4)CC3)CC2=O)cc1` (configuration not stated), the activity change was -19.1%. `CCCc1cc(-c2nc(-c3ccc(C)cc3)cs2)ccn1`: the activity change is 19.6%. For the compound `Oc1cccc(C2c3[nH]c4ccccc4c3CCN2Cc2cnn(-c3ccccc3)c2)c1` (configuration not stated), the activity change is -64% (active). For the compound `CC(=O)CSc1nc(CCc2ccccc2)c(C#N)c(=O)[nH]1`, the activity change is 3.36%. As for `Cc1ccc(CS(=O)(=O)c2ncc(Cl)c(C(=O)Nc3nnc(C)s3)n2)cc1`, the activity change was -57.1% (active).

For the compound `CN(C(=O)COC(=O)c1cc(=O)[nH]c2ccccc12)C1CCCCC1`, the activity change is 0%.

For `Cc1cc(C)n2c(NCc3ccccc3)c(CC(C)C)nc2n1`, the activity change is 19.1%. In the case of `CCc1nc2c(=O)[nH]cnc2o1`, the activity change is -0.15%. With `COC(=O)c1cccc(N2C(=O)C3C4C=CC(CC4)C3C2=O)c1` (configuration not stated), the activity change is 15.7%. As to `Nc1nnc(SCCN2C(=O)c3ccccc3S2(=O)=O)s1`, the activity change was 10.6%.

In the case of `O=C(Nc1ccc(Cl)cc1)c1csc([C@@H]2O[C@H](CO)[C@H](O)[C@H](O)[C@H]2O)n1`, the activity change was 17.3%. To `O=C(COC(=O)Cc1ccccc1F)NCCc1ccccc1` belongs 6.36%; to `CC(=O)N=c1ncn(CC(COC(C)=O)OC(C)=O)c2nc[nH]c12` (configuration not stated), -17.6%; to `OCC1(Cc2ccccc2C(F)(F)F)CCN(Cc2cccc3cnccc23)CC1`, -72.4% (active). As to `Cc1cc(C)cc(OCC(=O)NCc2cc(C)nc3ccccc23)c1`, the activity change was 14.8%. Take `CCOC(=O)c1c(-c2ccccc2)oc2ccc(OCC(=O)NN)cc12`: the activity change is -28.6%. `CCCS(=O)(=O)Nc1ccc(-c2cn3c(n2)SCC3)cc1`: the activity change was -1.84%.

Take `COc1ccc(OC)c(NC(=O)N[C@H](Cc2ccccc2)C(=O)NN)c1`: the activity change is -13.5%. For `Cc1ccc(NS(=O)(=O)c2ccc(C(C)(C)C)cc2)cn1`, the activity change was 1.59%.

With `Cc1cc(NC(=O)CCC(=O)N(c2ccccc2)C(C(=O)NC2CCCC2)c2ccncc2)no1` (configuration not stated), the activity change was -1.05%. With `O=C(Nc1ccncc1)c1ccc(Cl)c([N+](=O)[O-])c1` the figure was -64.8% (active); with `O=C(c1cc(COc2ccc(F)c(F)c2)on1)N1CCOCC1`, -28.7%; with `Cc1ccc(OCC(=O)OC(C)CN(C)Cc2ccccc2)cc1` (configuration not stated), 11.3%. In the case of `O=C(NC1CCCCCC1)C1CCN(C(=O)c2ccc(Cl)cc2)CC1`, the activity change was 9.37%. On to `COc1ccc(C(=O)NCC(=O)N/N=C/c2ccc([N+](=O)[O-])o2)cc1OC`, for which the activity change was -85.8% (active).

As for `OCC(CO)(CO)NCc1ccc(-c2ccccc2)cc1`, the activity change is 6.61%. To `O=C(CC1SC(=Nc2ccccc2)N(Cc2ccccn2)C1=O)Nc1cccc(Cl)c1` (configuration not stated) belongs -60.7% (active); to `OCCN1CCN(CCO)C1=S`, 15.9%; to `COc1ccc(C(=O)NC(C)Cn2nc(C)cc2C)cc1OC1CCN(C(C)=O)CC1` (configuration not stated), 0%.

On to `COc1ccc(CN(C)C(=O)c2cc(-c3ccc(C)cc3C)nc3ccccc23)c(OC)c1OC`, for which the activity change was -84.9% (active). Turning to `COc1ccc(C(C(O)C(=O)c2c[nH]c3ccccc23)N2CCN(c3ccccc3)CC2)cc1` (configuration not stated), the activity change is 14.4%. `CCN(CC(=O)Nc1c(F)cccc1F)C(=O)c1ccc(-c2ccc(C(C)=O)cc2)o1`: the activity change was -9.45%. As to `CCOc1ccc(NC(=O)c2nc(SCC)ncc2Cl)cc1`, the activity change is -0.255%.

Take `COc1ccc(-c2ccc(CN3C(C(C)C)C(=O)N(Cc4cn(CC5CCCCC5)nn4)CCS3(=O)=O)cc2)cn1` (configuration not stated): the activity change is -2.84%.

`COCCCNC(=O)CNC(=S)N(Cc1cc(OC)c(OC)c(OC)c1)C1CCCC1`: the activity change is 7.84%. For `O=C(Nc1ccc(NC(=O)c2ccc3c(c2)OCO3)cc1)c1cccc(Cl)c1`, the activity change is 9.41%.

As to `COC(=O)Cc1ccc(NC(=S)NCc2ccccc2)cc1`, the activity change was 0.636%. In the case of `Cc1ccccc1NC(=O)CSC(=O)c1ccccc1`, the activity change was 22.2%. To `CC1(C(=O)NS(=O)(=O)c2ccc(C#N)cc2)CCN1C(=O)CC1CCCC1` (configuration not stated) belongs 4.38%; to `COc1ccc(N)c(C)c1`, -25.8%; to `O=C(C[C@H]1CC[C@H]2[C@@H](COC[C@H](O)CN2C(=O)c2ccccn2)O1)N1CCN(c2ccccc2)CC1`, 18.8%. As to `Cn1cc(C2OC(=O)c3ccccc32)c2ccccc21` (configuration not stated), the activity change was -66% (active). Consider `CSc1ccccc1C(=O)Nc1cccc(C(C)=O)c1`, for which the activity change was -2.09%. As for `CC1(C)CN(CCc2ccccc2)C(=O)[C@H]1CC(=O)Nc1ccc(Br)cc1`, the activity change is 0%. As to `OCCc1ccc(NCCc2ccco2)cc1`, the activity change is -19.5%. With `O=C(CN1CCN(Cc2ccccc2)CC1)Nc1ccc(F)c(F)c1` the figure was -7.81%; with `CC1(C)CC(=O)C2=C(C1)N=C1SCCC(=O)N1C2c1ccc(C(F)(F)F)cc1` (configuration not stated), 0.519%; with `O=C(CN1C(=O)S/C(=C\c2ccccc2Cl)C1=O)NC1C=CS(=O)(=O)C1` (configuration not stated), -99.6% (active). Take `COC(=O)c1ccc2nc(-c3ccc(F)cc3)c(Cc3ccc(C)cc3)n2c1`: the activity change is 14.8%.

Turning to `COc1ccc(CN(C)Cc2nc3cc(OC)c(OC)cc3c(=O)[nH]2)c(OC)c1`, the activity change was 1.63%.

For the compound `C[C@]12CC[C@H](O)CC1=CCC1C2CC[C@@]2(C)C1CC[C@@H]2NC(=O)CCC(=O)O` (some centres not stated), the activity change was 14.7%.

Regarding `O=C(O)CSc1c2c(nc3cc(C(=O)Nc4cccc(C(F)(F)F)c4)ccc13)CCCC2`, the activity change was -26.7%. For `CCC(C)C(=O)Nc1cc([N+](=O)[O-])ccc1Cl` (configuration not stated), the activity change was 4.95%.

As for `CC(=O)N1C[C@@H](CO)[C@@H](N(C)C(=O)c2ccco2)C[C@H]1c1ccccc1`, the activity change was 11.5%. As to `O=C(OCC(=O)c1c[nH]c2ccccc12)c1cccc(O)c1`, the activity change was -4.98%. `CC(=O)Nc1ccc(C=Cc2ccc([N+](=O)[O-])cc2)cc1`: the activity change was -18.6%. Consider `COc1ccc(-c2csc(NC3OC(=O)c4ccccc43)n2)cc1` (configuration not stated), for which the activity change was -77.8% (active).

As to `CN(CC(=O)Nc1cccc(F)c1)C(=O)CC1CCCC1`, the activity change was 0.0851%. For the compound `COC(=O)c1ccc2nc(-c3ccc(C)cc3)c(Cc3ccc(OC)cc3C)n2c1`, the activity change is 16%. On to `CC(C)Oc1ccc(Oc2ccc(C(F)(F)F)cn2)cc1`, for which the activity change is -23.6%. Regarding `Cc1cccc(C)c1Cn1c(C)c(C(=O)NCc2cccc(Cl)c2)sc1=O`, the activity change is -13.4%. With `COc1ccc(C(O)(C2CCCCC2)C(CN2CCCC2)c2ccccc2)cc1` (configuration not stated) the figure was -54.5% (active); with `COc1cc(/C=C(\C#N)c2nc3ccccc3[nH]2)ccc1O`, -65.7% (active). To `C[C@H](CO)N1C[C@H](C)[C@@H](CN(C)S(=O)(=O)c2ccc(F)cc2)OCc2cnnn2CCCC1=O` belongs -17.7%; to `CCOC(=O)C1(C)CCCN(C(=O)c2ccc(F)c(Cl)c2)C1` (configuration not stated), 7.31%; to `COc1ccc(NC(=O)C2(C)Cc3c(-c4cccc(NC(C)=O)c4)ccnc3O2)cc1` (configuration not stated), 48.5%.

On to `CCCc1nn2c(=O)cc(CSCC(=O)Nc3cccc(C)c3)nc2s1`, for which the activity change is 19.5%. Take `COc1ccc(CN2CCC(n3nccc3NC(=O)CCCc3ccccc3)CC2)cc1C`: the activity change was -65% (active).

Values taken from PubChem BioAssay AID743279 (National Center for Advancing Translational Sciences (NCATS), 2014).
